Compound activity (PubChem)
HPGD block – qHTS Assay for Inhibitors of HPGD (15-Hydroxyprostaglandin Dehydrogenase). 15-hydroxyprostaglandin dehydrogenase [NAD(+)] (Homo sapiens), P15428. purified HPGD, NADH fluorescence kinetic, PGE2 substrate. Potency, µM, without a hit: at the top dose activity change, negative = inhibition, most hits filed as inhibitors. actives 4.3% (n = 150,000). AID 894, 2007; further: potency means the concentration at half of the fitted maximal effect
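NADH formation kinetics: reaction with 30 uM PGE2 and 1 mM NAD+ (final), 20 nM enzyme, Tris-HCl pH 8 with Tween 20, after 15 min compound preincubation at room temperature. Fluorescence change, last versus first of five reads.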
PNC inhibitor – High Content Assay for Compounds that inhibit the Assembly of the Perinucleolar Compartment; PC3M PTB-GFP, PNC prevalence imaging, 16 h; active compounds read low; activity change (PNC), negative = inhibition, % at 10 µM; actives 3.1% (n = 140,000);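 active means readout at or below -70, meaning at least 70% loss of cells showing the perinucleolar compartment, a nuclear body marking cancer cells; inconclusive means readout between -30 and a set limit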;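 further: plate controls were DMSO wells for no effect and camptothecin positive control wells for full effect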
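Read-out is percentage of cells bearing a perinucleolar compartment, from automated 20x imaging of fixed, Hoechst-stained PC3M PTB-GFP cells. Cells were seeded 4 h, then exposed 16 h to compound (23 nl of library stock) in duplicate plates.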
ALDH1A1 block – qHTS Assay for Inhibitors of Aldehyde Dehydrogenase 1 (ALDH1A1); Aldehyde dehydrogenase 1A1 (Homo sapiens), P00352; Purified ALDH1A1, NADH fluorescence, propionaldehyde substrate; actives 7.3% (n = 220,000); Potency, µM (series often up to 75.3 µM), for inactives: top-dose activity, negative = inhibition, most hits filed as inhibitors;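 further: potency means the concentration at half of the fitted maximal effect; plate controls were no enzyme wells and a reference inhibitor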
Target sequence (P00352 whole entry, looked up): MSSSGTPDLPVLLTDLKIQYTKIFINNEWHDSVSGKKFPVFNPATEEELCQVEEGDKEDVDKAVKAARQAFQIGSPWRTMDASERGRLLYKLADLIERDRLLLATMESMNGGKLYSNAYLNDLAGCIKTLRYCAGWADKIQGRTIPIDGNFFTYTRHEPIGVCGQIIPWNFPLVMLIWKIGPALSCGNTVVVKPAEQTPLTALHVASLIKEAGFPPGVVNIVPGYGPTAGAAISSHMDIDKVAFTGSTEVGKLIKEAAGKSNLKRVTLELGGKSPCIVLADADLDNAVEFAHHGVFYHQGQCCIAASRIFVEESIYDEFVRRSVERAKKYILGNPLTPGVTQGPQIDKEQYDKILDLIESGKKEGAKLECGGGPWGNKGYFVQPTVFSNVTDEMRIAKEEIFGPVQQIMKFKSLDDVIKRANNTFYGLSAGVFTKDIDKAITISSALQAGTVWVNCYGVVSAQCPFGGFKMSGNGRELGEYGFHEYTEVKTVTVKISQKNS
Luc counter – Counterscreen for Luciferase (Kinase-Glo TM) Inhibition; Luciferin 4-monooxygenase (Photuris pensylvanica), Q27757; Kinase-Glo luciferase, ATP luminescence, 8 min; Potency, µM (highest dose often 38.3 µM), for the others: at the top dose activity change, negative = inhibition, most hits filed as inhibitors; actives 0.28% (n = 200,000); active means well fitted inhibition curve with a large enough effect; inconclusive means small, poorly fitted or top-dose-only effect; further: potency means the concentration at half of the fitted maximal effect; nearly all actives have a fitted effect of over 60% in size
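Luminescence was the read-out, taken after 8-minute incubation at ambient temperature. Luciferase turned over luciferin with 10 uM ATP in imidazole pH 7.2 buffer containing KCl, MgCl2, Tween 20 and BSA.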
LMNA splice mod – qHTS Assay for Modulators of Lamin A Splicing. actives 0.01% (n = 200,000). Potency, µM (titrated, usually from 46.1 µM), inactives show top-dose ratio change, negative = inhibition, usual class: inhibitors. HeLa LMNA splicing GFP/RFP minigene ratio, 48 h. AID 1487, 2009; active means well fitted inhibition curve with a large enough effect in the signal ratio, with a control signal flat, not every such curve was filed as active; inconclusive means small, poorly fitted or top-dose-only effect, or effect the other way, or a change in a side signal; the % refers to the signal ratio; further: potency means the concentration at half of the fitted maximal effect
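Read-out is the ratio of GFP to DsRed2 object intensity, acquired by 488 nm laser-scanning cytometry on HeLa lamin A-EGFP minigene reporter cells. Compound incubation 48 hrs at 37 °C in Opti-MEM with 2% FBS; DMSO 0.5% final.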
IMPase cell inh – qHTS Assay for Identifying the Cell-Membrane Permeable IMPase Inhibitors. Inositol monophosphatase 1 (Rattus norvegicus), P97697. CHO-M1 cells, IP1 accumulation, HTRF TR-FRET ratio. inhibition (IP1 accumulation), % at 46.1 µM. 120,000 tested, under 10 active; active means well fitted curve in the direction sought with a large enough effect in the signal ratio, not every such curve was filed as active; inconclusive means small, poorly fitted or top-dose-only effect, or a change in a side signal; inactive means no such curve, though single readings can be large or run the other way; the % refers to the signal ratio;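 further: cells stimulated with carbachol in lithium chloride buffer; plate controls were DMSO basal wells for no effect and reference inhibitor wells for full effect; higher means more IMPase inhibition seen as more IP1 and lower FRET ratio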
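In this qHTS, compounds (final up to 46 uM) act on CHO-M1 cells that are then activated through the M1 receptor with carbachol, in pH 7.4 buffer containing 50 mM LiCl, for 30 min. IP1 accumulation is quantified by the IP-One immunoassay.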
Active calls of the source: *; ? = inconclusive; . = no result given; ! = a repeat was not active; [ ] = dose if it differs, or a comment. Most compounds without a hit are left out; they make up all but 10% or so of the library. Unless noted, the call rests on the fitted dose curve; in most records, active means well fitted inhibition curve with a large enough effect (not every such curve was filed as active); inconclusive means small, poorly fitted or top-dose-only effect, or another doubt; inactive means no such curve, though single readings can be large or run the other way. Unless noted, on the % scale 0 is the no-effect control and ±100 the full control effect.

SMILES	HPGD block	PNC inhibitor	ALDH1A1 block	Luc counter	LMNA splice mod	IMPase cell inh
COc1cccc(-n2c(SCC(=O)Nc3nnc(C)s3)nc3c([nH]c4ccccc43)c2=O)c1	.	.	.	.	2%[46 µM]	.
Oc1ccc(/C=N/Nc2ccccc2)cc1	.	.	20µM*	-1%	-2%[46 µM]	.
Cc1cc(C)nc(N(C#N)CC(=O)c2ccccc2)n1	-28%	36	28µM*	-23%	-3%	13
COc1ccc(/C=C/C(=O)Nc2ccccc2C(=O)O)cc1OC	14µM*!	-15	-3%	-1%	?	-3
O=C(CSc1nc(-c2ccccc2)cn1-c1ccccc1F)Nc1ccc(F)cc1	.	.	.	.	-7%[46 µM]	.
Cc1c(C(=O)Nc2ccc(-c3nnc4n3CCCCC4)cc2)oc2c1ccc1ccccc12	?	?	-12%	0%	?	13
O=C(N/N=C/c1coc2ccccc2c1=O)c1ccccc1Br	-29%	-21	4.5µM*	-2%	-3%	.
CCC(C)NC(=O)c1cc(Sc2cccc(Cl)c2)nc2ccccc12 (centres undefined)	.	.	.	.	-9%[46 µM]	.
COc1ccc(Nc2nc(N3CCCCC3)c3ccccc3n2)cc1	?	?	13µM*	-8%	?	14
Nc1ccc2ncccc2c1	-19%	9	?	-5%	9%	20
COc1nc(Cl)cn(-c2ccc(C)cc2)c1=O	-21%	19	?	12%	?	.
COc1cc(NC(=O)O[C@@H]2C(=O)c3cc(Br)ccc3O[C@H]2c2ccc3c(c2)OCO3)cc(OC)c1OC	-12%	.	-10%	-1%	.	.
CCN(CC)S(=O)(=O)c1ccc(N2CCOCC2)c(NC(=O)CNCCc2ccccc2)c1	.	.	11µM*	.	.	.
CCCCN1CCc2c([nH]c3c(C)cccc23)C1=O	-24%	-87*	?	12%	9%	8
OC(CNCCc1ccccc1)c1ccccc1 (centres undefined)	-3%	16	-7%	-7%	1%	2
CCCCCOC(=O)CSc1nc2sc3c(c2c(=O)n1Cc1ccccc1)CC(C)(C)OC3	.	.	.	.	.	-1
Cc1o[nH]c(=O)c1CCC(N)C(=O)O (centres undefined)	.	.	9%	.	.	.
COc1cc(C(=O)NCC(=O)OCc2ccccc2Cl)cc(OC)c1OC	.	.	-11%	0%	.	.
O=C1CC(c2cc(Br)ccc2F)c2cc3c(cc2N1)CCC3 (centres undefined)	-10%	-97*	8%	-4%	?	-2
COc1cc(/C=C2\SC(=N)N(c3ccc4c(c3)OCO4)C2=O)cc(OC)c1O	4µM*	-9	9%	1%	-2%	.
O=C(CSCC(=O)N1CCCCC1)Nc1nc(-c2ccc(Cl)s2)cs1	?	8	25µM*	0%	-9%	8
O=C1C=C(NCc2ccncc2)CC(c2ccccc2)C1 (centres undefined)	-4%	-1	-11%	14%	-6%	2
O=C(O)CN(CCN(CC(=O)O)CC(=O)O)CC(=O)O.[Mn]	-3%	.	3%[13.5 µM]	-1%[7.66 µM]	.	.
Cc1ccc(SCCNC(=O)c2ccccc2)cc1	16µM*	?	?	-4%	18%	-20
CC(C(=O)O)N1C(=O)/C(=C/C=C/c2ccco2)SC1=S (centres undefined)	16µM*	-29	-16%	-3%	-8%	-10
